Assay outcomes (PubChem)
AmpC inh no detg: qHTS Inhibitors of AmpC Beta-Lactamase (assay without detergent); Potency, µM (doses to about 57.1 µM), inactives show at the top dose activity change, negative = inhibition, hits mostly inhibitors; 330,000 tested, 0.52% active; AmpC nitrocefin hydrolysis, absorbance 480 nm, 0.0001% Triton; P00811;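 further: plate controls were no compound for no effect and no enzyme for full effect; nearly all actives have a fitted effect of over 20% in size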
Target sequence (P00811 whole entry, looked up): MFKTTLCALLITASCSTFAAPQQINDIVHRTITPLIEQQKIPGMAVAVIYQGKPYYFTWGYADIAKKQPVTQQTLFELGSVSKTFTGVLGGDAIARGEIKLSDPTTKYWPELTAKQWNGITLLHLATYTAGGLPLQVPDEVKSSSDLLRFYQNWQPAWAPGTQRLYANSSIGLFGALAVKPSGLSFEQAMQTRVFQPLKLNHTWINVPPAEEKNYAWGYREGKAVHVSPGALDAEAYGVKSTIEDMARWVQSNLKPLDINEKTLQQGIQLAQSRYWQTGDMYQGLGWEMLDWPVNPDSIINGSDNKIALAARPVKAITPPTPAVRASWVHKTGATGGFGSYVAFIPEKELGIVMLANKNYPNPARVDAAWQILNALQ
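20 mM phosphate pH 7.0 + 0.01% (detergent screen) or 0.0001% Triton X-100; 5.3 nM AmpC reagent; cpd preinc 15 min RT; nitrocefin (800 uM stock) to start; A480 q20 s × 4 min; Activity was normalised to no-enzyme and no-compound control wells.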
Giardia FBPA inh: qHTS Assay for Inhibitors of Fructose-1,6-bisphosphate Aldolase from Giardia Lamblia. purified Giardia FBPA. Potency, µM (highest dose often 59.6 µM), for inactives: at the top dose activity, negative = inhibition, usual class: inhibitors. 290,000 tested, 0.71% active. AID 2451, 2010; further: nearly all actives have a fitted effect of over 55% in size
Target sequence (A8B2U2 whole entry, looked up): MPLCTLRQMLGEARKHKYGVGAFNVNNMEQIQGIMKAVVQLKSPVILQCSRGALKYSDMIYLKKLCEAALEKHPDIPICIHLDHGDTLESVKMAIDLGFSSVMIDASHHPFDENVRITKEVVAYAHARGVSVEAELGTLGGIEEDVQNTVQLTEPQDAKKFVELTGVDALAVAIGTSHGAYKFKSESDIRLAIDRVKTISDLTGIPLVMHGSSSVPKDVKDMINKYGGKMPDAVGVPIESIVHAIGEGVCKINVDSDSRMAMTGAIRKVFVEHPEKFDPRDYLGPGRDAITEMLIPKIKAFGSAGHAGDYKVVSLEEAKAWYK
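40 nM FBPA preincubated 10 min at RT with compound (up to 57.5 uM final), then substrate plus GAPDH/TPI/NAD/arsenate coupling and diaphorase/resazurin added. Fluorescence read after 20 min at RT, 525/598 nm.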
AmpC detergent: qHTS Inhibitors of AmpC Beta-Lactamase (assay with detergent); Potency, µM (series often up to 114 µM), for inactives: at the top dose activity change, negative = inhibition, actives largely listed as inhibitors; P00811; AmpC hydrolysis of nitrocefin, absorbance 480 nm, 0.01% Triton; 370,000 tested, 0.041% active;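 further: 0% = no-compound wells and -100% = no-enzyme wells; nearly all actives have a fitted effect of over 25% in size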
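20 mM phosphate pH 7.0 + 0.01% (detergent screen) or 0.0001% Triton X-100; 5.3 nM AmpC reagent; cpd preinc 15 min RT; nitrocefin (800 uM stock) to start; A480 q20 s × 4 min; Activity was normalised to no-enzyme and no-compound control wells.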
AMA1-RON2 inh: qHTS for Inhibitors of AMA1-RON; Towards Development of Antimalarial Drug Lead: Primary Screen | Plasmodium falciparum AMA1 (3D7) - RON2 peptide interaction | AlphaScreen AMA1-biotinylated RON2 peptide binding | Potency, µM (highest dose often 58.2 µM), inactives show at the top dose activity change, negative = inhibition, hits mostly inhibitors | 360,000 tested, 0.2% active;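 further: 0% = vehicle wells and -100% = peptide control; nearly all actives have a fitted effect of over 45% in size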
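AMA1 (3D7) with his tag at 25 nM final met compounds first, then biotinylated RON2 peptide at 25 nM; detection used donor plus acceptor beads, 10 µg/mL apiece, read by AlphaScreen after 30 min at room temperature.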
* hit, by the source's call; ? = inconclusive; · = no result given; [ ] = dose if it differs, or a comment. Compounds with a hit are over-represented: about 1.1% of the library has one in this group of screens. The call rests on the fitted dose curve; in most records, active means well fitted curve in the direction sought with a large enough effect; inconclusive means small, poorly fitted or top-dose-only effect, or another doubt; inactive means no such curve, though single readings can be large; an effect the other way counts as inactive or inconclusive. Unless noted, on the % scale 0 is the no-effect control and ±100 the full control effect; potency means the concentration at half of the fitted maximal effect.

SMILES	AmpC inh no detg	Giardia FBPA inh	AmpC detergent	AMA1-RON2 inh
CCOc1ccc(NS(=O)(=O)c2ccc(-c3cc(C)no3)s2)cc1	·	·	0.4%	·
COc1ccc(NC(=O)Cc2csc(NC(=O)Nc3ccccc3OC)n2)cc1	·	·	·	0.0%
Cc1cc(C)c2c(=O)n(CC(=O)Nc3cccc(F)c3)sc2n1	?	-20.8%	79.4µM*	-5.9%
COc1ccc2ccccc2c1/C=N\NC(=O)c1ccc(C)s1	11.2µM*	·	-0.9%	24.0%
C/C(=N/Nc1ccccc1[N+](=O)[O-])c1ccc([N+](=O)[O-])cc1	-19.6%	3.3%	0.4%	-3.0%
COc1cccc(NC(=O)CN2CC(c3ccccc3)CC2=O)c1 (centres undefined)	1.5%	3.5%	-11.3%	-7.5%
Oc1ccc(NCc2cccc(OCc3ccccc3)c2)cc1	-27.3%	15.8µM*	8.5%	35.7%
CC1=C/C(=N\Nc2ccccc2[N+](=O)[O-])CC(C)(C)C1	-29.3%	1.5%	-7.3%	3.55µM*
CC(C)C1C(=O)N(Cc2cn(CCC3OCCCO3)nn2)CCS(=O)(=O)N1Cc1ccc(-c2cccc(N(C)C)c2)cc1 (centres undefined)	·	·	·	-24.2%
Cc1ccccc1C(=O)Oc1ccccc1C(=O)N1CCOCC1	-12.7%	-2.0%	?	-1.3%
COc1ccc2c(c1)C(=O)/C(=C/C=C/c1ccccc1)CC2	-56.0%	?	?	-26.7%
CC(C)Cc1cc(C(=O)Nc2cccnc2)no1	-5.0%	-0.4%	?	-9.6%
O=C(O)c1ccc2c(c1)C(=O)N([C@]1(C(=O)O)CC1c1ccccc1)C2=O (some centres undefined)	-3.8%	9.7%	-14.2%	·
CCN(CC)S(=O)(=O)c1ccc2c(c1)N(CC(=O)Nc1ccc(F)cc1F)C(=O)C1CCCN21 (centres undefined)	·	·	4.1%	·
COc1ccc(/C=C/C(=O)NC(=S)NNC(=O)[C@H]2C[C@@H]2c2ccccc2)cc1OC	7.08µM*	16.2%	-3.1%	129.6%
CCOC(=O)C1CCCN(c2nc3c(S(=O)(=O)c4ccc(CC)cc4)nnn3c3ccsc23)C1 (centres undefined)	·	·	2.2%	·
COc1cc(NS(=O)(=O)c2ccc([N+](=O)[O-])cc2)c2ncccc2c1	·	17.7µM*	·	·
O=C(O)C[C@@H]1C(=O)O[C@@H]2C(COC(=O)c3cc(O)c(O)c(O)c3)O[C@@H](OC(=O)c3cc(O)c(O)c(O)c3)[C@@H](OC(=O)c3cc(O)c(O)c4c3[C@H]1[C@H](O)C(=O)O4)[C@H]2OC(=O)c1cc(O)c(O)c(O)c1 (some centres undefined)	-47.1%	3.97µM*	-3.2%	·
c1ccc(CN2CCN(C3=Nc4cccc5cccc3c45)CC2)cc1	50.9%	-25.4%	0.0%	?
O=S(=O)(Nc1ccc(C(O)(C(F)(F)F)C(F)(F)F)cc1)c1cccc2cccnc12	·	·	·	68.5%
Cc1ccc(N2CCOCC2)c2c1C(=O)c1ccccc1C2=O	120.5%	-12.0%	2.5%	14.1µM*
Cc1noc(COc2ccccc2OCC(N)=O)n1	·	·	·	-4.6%
COc1ccc(-c2nnc(SCC(=O)Oc3cc(C)ccc3C)o2)cc1	·	·	-1.4%	·
COc1ccc(CCNC(=O)Cc2ccc(NS(=O)(=O)c3ccc(F)cc3)cc2)cc1OC	-14.8%	·	?	-1.6%
CC(=O)c1ccc(NC(=O)c2cc(CC(C)C)on2)cc1	50.1µM*	-0.1%	?	16.2%
SMILES	AmpC inh no detg	Giardia FBPA inh	AmpC detergent	AMA1-RON2 inh
COc1ccccc1CNc1nc(-c2ccccc2OC)nc2ccccc12	·	1.3%	·	·
Oc1ccc(NCc2cccc(OCc3ccc(F)cc3)c2)cc1	-55.6%	17.7µM*	2.2%	31.1%
CN(C)c1ccc(NC(=O)Nc2cccc(Cl)c2)cc1	5.01µM*	-22.0%	?	?
CCN(c1ccccc1)S(=O)(=O)c1cc(NC(=O)CSc2n[nH]c(=O)[nH]c2=O)ccc1Cl	20µM*	21.7%	-9.4%	0.5%
COc1cc(C(O)c2nc(-c3ccc(N(C)C)cc3)cs2)ccc1F (centres undefined)	·	·	·	20µM*
O=C(CSc1n[nH]c(=O)[nH]c1=O)Nc1ccc2c(c1)C(=O)c1ccccc1C2=O	-42.0%	-18.8%	?	-6.0%
CC1CC(C)CN(c2ccc(C(=O)NCc3ccc4c(c3)OCO4)cc2[N+](=O)[O-])C1 (centres undefined)	3.16µM*	-10.3%	-3.6%	?
CN(CCc1ccccc1)Cc1ccccc1[N+](=O)[O-]	-16.5%	-10.2%	-14.1%	-6.6%
Oc1ccc(N=Nc2c(O)ccc3ccccc23)cc1	-51.6%	?	?	16.8µM*
CC(=O)c1ccc(NC(=O)Cn2c3ncccc3c(=O)n2-c2ccc(C)cc2)cc1	·	·	3.1%	·
Cn1nnnc1SCC(=O)Nc1nc2c(F)c(F)c(F)cc2s1	-19.4%	·	·	-3.5%
O=C(Cn1c(=O)n(Cc2ccco2)c(=O)c2oc3ccccc3c21)Nc1ccc(F)c(Cl)c1	·	·	18.7%	·
O=[N+]([O-])c1ccc(N/N=C/c2cccc(O)c2O)cc1	17.8µM*	-11.7%	-14.7%	-2.7%
C[C@@](N)(Cc1ccc(O)c(O)c1)C(=O)O	·	22.3µM*	·	·
COc1ccc(/C=N\NC(=O)CNC(=O)C(c2ccccc2)c2ccccc2)cc1[N+](=O)[O-]	3.98µM*	-1.6%	-3.5%	-1.7%
O=C1C(Cl)=C(Cl)C(=O)C(Cl)=C1Cl	·	0.561µM*	·	·
COC(=O)[C@@]12C[C@@H](CC(=O)NCc3cccc4ccccc34)C(=O)N(Cc3ccccc3)C1=CCC(C)(C)C2	·	·	·	-15.3%
COC1=CC(=O)C(O)=C/C1=C\C=C\c1ccccc1	·	22.3µM*	·	·
CCOc1ccc(S(=O)(=O)NNS(=O)(=O)c2ccc(C)cc2C)cc1	-24.0%	0.1%	0.6%	2.3%
Cc1cccc(NC(=O)CSc2ccc(-c3ccccn3)nn2)c1	·	·	-6.8%	·
O=C(COc1ccc2ccccc2c1)Nc1ccc(S(=O)(=O)N2CCCCCC2)cc1	17.8µM*	-4.9%	1.1%	-11.8%
Fc1ccc(N2CCN(C3=Nc4cccc5cccc3c45)CC2)cc1	-27.3%[11.4 µM]	-7.6%	?	22.4µM*
O=C(NCCc1ccc(Cl)cc1)c1nnc(Cc2ccc(F)cc2)o1	·	·	3.8%	·
C=CC(=O)Nc1cccc(Oc2ccnc3[nH]ccc23)c1	·	·	·	25.1µM*
CCc1ccc(S(=O)(=O)NCCc2csc(-c3ccccc3)n2)s1	-27.2%	-13.6%	1.0%	12.4%
SMILES	AmpC inh no detg	Giardia FBPA inh	AmpC detergent	AMA1-RON2 inh
C(=NN=C1c2ccccc2-c2ccccc21)c1ccc2c(c1)OCO2	·	·	·	-28.2%
O=C1OCC2OC(O)C(O)C(O)C2OC(=O)c2cc(O)c(O)c(O)c2-c2c(O)c(O)c3oc(=O)c4c(c(O)c(O)c5oc(=O)c2c3c54)-c2c1cc(O)c(O)c2O (centres undefined)	-22.3%	3.97µM*	-6.7%	·
Cn1c2ccccc2c2cnn(CC(=O)NCCCN3CCCCC3)c(=O)c21	·	·	17.8%	·
CC(=O)c1c(C)[nH]c(C(=O)OC(C)C(=O)Nc2cc(S(=O)(=O)N3CCCCC3)ccc2Cl)c1C (centres undefined)	7.94µM*	-0.4%	-10.4%	4.2%
CCOc1ccccc1NC(=O)c1cc(CC(C)C)oc1C	0.316µM*	-0.6%	4.1%	6.7%
Cc1c(C)n(Cc2ccc(F)cc2)c2ccc(C(=O)NCCN3CCOCC3)cc12	170.1%	-2.5%	-13.8%	-24.0%
